Laboratory results from PubChem BioAssay AID1671190 (National Center for Advancing Translational Sciences (NCATS), 2021).
“And” between values parts separate entries of the source, which are not always exact repeats. Identical values can stand only once. Screen size: about 580,000 compounds; about 6,100 (1.1%) were called active. Not shown: some 15% with an inconclusive outcome. The call rests on the fitted dose curve; in most records, active means well fitted inhibition curve with a large enough effect; inconclusive means small, poorly fitted or top-dose-only effect, or another doubt; inactive means no such curve, though single readings can be large or run the other way. What follows is part of a selection rich in actives, with near analogues and random picks from the rest. Where a call stands in place of a potency, no number is given.

target: Polyunsaturated fatty acid lipoxygenase ALOX12 (Homo sapiens) (UniProt P18054); test: Primary qHTS assay for inhibitors of human arachidonate 12S-lipoxygenase (ALOX12): Round 2; conditions: purified 12hLO, xylenol orange hydroperoxide absorbance; series mostly up to 108 µM
Sequence (P18054 whole entry, looked up): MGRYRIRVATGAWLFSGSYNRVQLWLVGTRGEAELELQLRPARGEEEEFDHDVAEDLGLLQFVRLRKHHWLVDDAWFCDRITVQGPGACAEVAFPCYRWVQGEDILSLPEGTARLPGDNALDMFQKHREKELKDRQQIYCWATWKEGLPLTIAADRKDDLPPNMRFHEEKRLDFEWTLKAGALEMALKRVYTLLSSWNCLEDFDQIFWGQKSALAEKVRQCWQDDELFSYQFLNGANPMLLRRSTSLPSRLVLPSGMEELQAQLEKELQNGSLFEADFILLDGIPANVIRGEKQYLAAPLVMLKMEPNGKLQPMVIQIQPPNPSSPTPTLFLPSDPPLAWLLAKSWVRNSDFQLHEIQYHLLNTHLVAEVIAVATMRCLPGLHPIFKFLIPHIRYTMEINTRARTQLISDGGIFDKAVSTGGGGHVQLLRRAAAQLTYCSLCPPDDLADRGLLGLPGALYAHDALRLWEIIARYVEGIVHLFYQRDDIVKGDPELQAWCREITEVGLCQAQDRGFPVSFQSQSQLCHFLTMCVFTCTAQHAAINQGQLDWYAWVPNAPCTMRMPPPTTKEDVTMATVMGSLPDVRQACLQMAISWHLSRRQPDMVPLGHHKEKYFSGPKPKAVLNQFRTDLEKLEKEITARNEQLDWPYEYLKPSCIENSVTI
In short: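 Hydroperoxide product was detected by ferrous iron/xylenol orange as the 573 to 405 nm absorbance ratio. Arachidonic acid at 40 uM (final) was turned over for 30 min at room temperature by 150 nM human 12hLO, pH 7.0 Hepes buffer, after 15 min compound preincubation.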
Potency means the concentration at half of the fitted maximal effect.

Row | SMILES | Potency
1 | CC(=O)N(c1ccc2oc(=O)sc2c1)S(=O)(=O)c1ccc(C)cc1 | 8.91 µM (active)
2 | CC(C)c1ccc(NC(=O)c2ccc3c(Cl)c4c(nc3c2)CCCC4)cc1 | inactive
3 | CN(C)C(=O)c1ccc(OCc2coc(-c3ccccc3)n2)cc1 | inactive
4 | O=C(c1n[nH]c2c1CCCC2)N1CCC2(CC1)NC(=O)N(c1ccc(F)cc1)N2 | 1.41 µM (active)
5 | CCOC(=O)/C(=C/c1ccc(Cl)s1)c1nccn1C | inactive
6 | Cc1cccc(C)c1NC(=O)C(c1ccc(C(F)(F)F)cc1)n1c(=O)c(-c2ccco2)nc2ccccc21 (centres undefined) | 14.1 µM (active)
7 | CC(C)C(=O)Nc1cc(Cl)ccc1Cl | inactive
8 | C[C@@H](NC(=O)c1cccnc1)c1c(-c2ccc(F)cc2)noc1C(=O)O | 39.8 µM (active)
9 | CCOc1ccc(C(=O)NC(=S)Nc2ccc(N3CCOCC3)c(Cl)c2)cc1[N+](=O)[O-] | 14.1 µM (active)
10 | Cc1cc2oc(=O)cc(COC(=O)c3cc(S(=O)(=O)N(C)C)ccc3NCCO)c2cc1C | inactive
11 | COc1ccc(NC2CC(=O)N(C)C2=O)cc1 (centres undefined) | inactive
12 | Cc1ccccc1C(=O)Nc1ccc2c(c1)nc(CCn1ccccc1=O)n2C | inactive
13 | CCN(CC)S(=O)(=O)c1ccc(Sc2nnc(C)s2)nc1 | inactive
14 | COc1cccc(CNC(=O)Cn2c(=O)oc3cc(S(=O)(=O)N4CCCCC4)ccc32)c1 | inactive
15 | CC(C)Cn1nc(C(=O)Nc2ccc3nc(N4CCOCC4)sc3c2)c2ccccc2c1=O | inactive
16 | CCOC(=O)Cn1c(=O)n(-c2ccccc2OC)c2nc(-c3cccc(F)c3)nc(C(N)=O)c21 | 11.2 µM (active)
17 | O=C(/C=C/c1cc2cc(Cl)ccc2o1)NC1CCCC1 | inactive
18 | CCc1nnc(NC(=O)COc2ccc3c(C)cc(=O)oc3c2)s1 | inactive
19 | COCC1CN(C(C)=O)CC12CCN(C(=O)c1n[nH]c(=O)c3ccccc13)CC2 (centres undefined) | inactive
20 | COC(=O)c1ccc2nc(C3CCCCC3)c(Cc3cccc(F)c3)n2c1 | inactive
21 | N#Cc1ccccc1Sc1ccccc1C(=O)OCC(=O)NC1CCCCC1 | inactive
22 | Cc1ccc(NNC(=O)c2cccs2)cc1Cl | 8.91 µM (active)
23 | COc1ccc(CN2CCN(Cc3cccnc3)CC2)cc1OCc1ccccc1 | 0.708 µM (active)
24 | Cc1ccc(S(=O)(=O)N2CCN(C(=O)c3cccs3)CC2)cc1 | inactive
25 | O=C(NC1CCN(Cc2ccccc2)C1)c1cc2ccccc2oc1=O (centres undefined) | inactive
26 | Cc1cccc(CN2CCN(C3CN(Cc4cn(Cc5cc(C)cc(C)c5)nn4)S(=O)(=O)C3)CC2)c1 (centres undefined) | inactive

Row | SMILES | Potency
27 | CCCCCCCOc1ccc(C(=O)Oc2cncc(Cl)c2)cc1 | inactive
28 | N#CCCN1CCC(c2ccccc2)C1 (centres undefined) | inactive
29 | CC(=O)C1=C(C)N(Cc2ccccc2)C(=S)NC1c1cccc(Br)c1 (centres undefined) | 44.7 µM (active)
30 | COc1cc(/C=C/C(N)=O)cc(OC)c1OC | inactive
31 | CC(=O)OC1C2COC(O2)C(OC(C)=O)C1OC(C)=O (centres undefined) | inactive
32 | C/C(=N\NC(=O)C1CC1)C(C)C | inactive
33 | NS(=O)(=O)c1ccc(CCNc2ncnc3c2cnn3-c2ccccc2Cl)cc1 | inactive
34 | CC(C)C(=O)N/N=C/c1ccc(Cl)cc1 | inactive
35 | COc1ccc(S(=O)(=O)N[C@@H]2C=C[C@@H](CC(=O)N3CCc4ccccc4C3)O[C@@H]2CO)cc1 | 25.1 µM (active)
36 | CCc1ccc(-c2csc(NC(=O)c3nn(CC)c(=O)c4ccccc34)n2)cc1 | inactive
37 | Cc1ccccc1-c1cc(-c2ccccc2C)[nH]n1 | inactive
38 | O=C(NC1CCS(=O)(=O)C1)c1cc2sccc2n1Cc1ccccc1 (centres undefined) | inactive
39 | COC(=O)C1CCN(c2nc3ccccc3nc2C(C#N)C(=O)NC2CCCC2)CC1 (centres undefined) | inactive
40 | COc1ccc(/C=C2/C(=O)OCc3cc(OC)c(OC)cc32)c(OC)c1 | inactive
41 | CC(C)COC(=O)/C(C#N)=C\c1c[nH]c2ccccc12 | inactive
42 | COc1ccc(CC/C(C)=N/O)cc1 | inactive
43 | COC(=O)C1=C(C)N(C)C(C)=C(C(=O)OC)C1c1cccc(Br)c1 | inactive
44 | Cc1cccc(NC(c2cccc(F)c2)c2ccc3ccc(C)nc3c2O)n1 (centres undefined) | 25.1 µM (active)
45 | CCN(CC)S(=O)(=O)c1ccc(N2CCOCC2)c(NC(=O)CC2CCCC2)c1 | inactive
46 | COc1ccc(/C=N/OCc2ccccc2C#N)c(OC)c1 | inactive
47 | c1ccc(C(=NNc2nc3ccccc3s2)c2ccccn2)cc1 | 44.7 µM (active)
48 | O=C(OCc1cc(Cl)c2c(c1)OCCCO2)C12CC3CC(CC(Cl)(C3)C1)C2 | inactive
49 | Clc1cccc(-n2ncc3c(NCCc4ccccc4)ncnc32)c1 | 44.7 µM (active) and 8.91 µM (active)
50 | CCc1ccc(-c2cc(C(=O)NCc3ccco3)c3ccccc3n2)s1 | 17.8 µM (active) and 35.5 µM (active)
51 | Cc1cc(C)cc(NC(=O)COc2ncnc3ccccc23)c1 | inactive
52 | CC(=O)c1c(SCC(=O)Nc2ccc(F)cc2)nc(=O)[nH]c1C | inactive

Row | SMILES | Potency
53 | CC(C)OCC(O)Cn1c(NCc2ccccc2)nc2c1c(=O)[nH]c(=O)n2C (centres undefined) | inactive
54 | O=C(CN1CCN(Cc2ccc(Cl)cc2)C1=O)NCc1ccc(F)cc1 | inactive
55 | CCOC(=O)c1cccc(NC(=O)C2=Cc3ccccc3OC=C2)c1 | inactive
56 | Clc1cccc(CN2CCN(Cc3nnsc3Cl)CC2)c1 | inactive
57 | CCc1cccc2c(C(=O)CSc3nnnn3C3CC3)c[nH]c12 | inactive
58 | CCCCS(=O)(=O)CCCCCO | inactive
59 | C=CCn1c(-n2nc(CC)cc2CC)nc2c1c(=O)n(C)c(=O)n2C | inactive
60 | Clc1ccccc1CSc1nnc(-c2ccco2)c(-c2ccco2)n1 | 3.55 µM (active)
61 | Cc1ccc(NC(=O)c2cccc(CS(C)=O)c2)c(C)c1 (centres undefined) | inactive
62 | CCCn1nc(C(=O)N(CCOC)Cc2cccs2)c2ccccc2c1=O | inactive
63 | CCOC(=O)C1Nc2ccc(C(F)(F)F)cc2C2C=CCC12 (centres undefined) | 17.8 µM (active)
64 | Cc1ccc(C)c(NC(=S)NNC(=S)Nc2ccc(C(C)C)cc2)c1 | 35.5 µM (active)
65 | O=C(NN=Cc1ccco1)C(=O)Nc1ccc(Cl)c([N+](=O)[O-])c1 | inactive
66 | CC[n+]1c(C)n(-c2ccccc2)c2ccc(NC(C)=O)cc21 | 39.8 µM (active)
67 | CCOC(=O)N1CCN(Cc2nc3c(c(=O)[nH]c(=O)n3C)n2Cc2ccc(F)cc2)CC1 | inactive
68 | CCCCc1noc(CSc2cc(C(N)=O)c3ccccc3n2)n1 | inactive
69 | O=C(CSc1nnc(Cc2ccccc2)n1-n1cccc1)Nc1ccccc1 | inactive
70 | COC(=O)c1c(CN2CCC(C(N)=O)CC2)nc2ccccc2c1C | inactive
71 | COC(=O)c1ccccc1NS(=O)(=O)c1ccc2c(c1)CCCN2C(C)=O | inactive
72 | CCCCc1ccc(Nc2nnc(SCC(=O)NC(C)C)s2)cc1 | inactive
73 | Cc1cccc(Cn2c(=O)n(CCC(=O)NCCc3ccc(Cl)cc3)c(=O)c3sccc32)c1 | inactive
74 | Cc1cccc(NC(=O)N2CCCCCC2)c1C | inactive
75 | O=C(CSc1nnc(-c2ccncc2)n1C1CCCCC1)Nc1ccccc1 | inactive
76 | O=C1CCN(C(=O)C2CCN(C(=O)C3COc4ccccc4O3)CC2)CCCCCCN1 (centres undefined) | inactive
77 | O=C(NC(=S)Nc1ccccc1C(=O)O)c1ccc(-c2ccc(Br)cc2)o1 | 10 µM (active)
78 | Cn1cc(CN2CCOC[C@H](Oc3ccc(S(C)(=O)=O)cc3)C2)c2ccccc21 | inactive

Row | SMILES | Potency
79 | O=C(NCC1CCCO1)c1cc(Cl)c2c(c1)OCCO2 (centres undefined) | inactive
80 | CN(CC1CCOC1)C(=O)Nc1cc(F)c(F)c(F)c1 (centres undefined) | inactive
81 | CCOC(=O)c1cccc(NC(=O)N2CC[C@@H](CC(=O)N(C)CC#N)[C@@H](CC)C2)c1 | inactive
82 | CCCn1nc(C(=O)Nc2ccc(OC)c(S(=O)(=O)N(C)C)c2)c2ccccc2c1=O | inactive
83 | Cc1ccc(C(=O)NC(C)C)c(Cl)c1 | inactive
84 | CN(C)c1ccc(NC(=O)Cn2cnc3c2c(=O)n(C)c(=O)n3C)cc1 | inactive
85 | Cc1cc(C)cc(-n2ccnc2SCC(=O)Nc2nc3ccccc3s2)c1 | inactive
86 | CC(Oc1cccc(Cl)c1)C(=O)Nc1ccc(S(=O)(=O)Nc2ncccn2)cc1 (centres undefined) | inactive
87 | O=C(O)c1ccc(CSc2ccc(Cl)cc2Cl)cc1 | inactive
88 | COc1ccc(CCc2nnc(NS(=O)(=O)Cc3ccccc3)s2)cc1 | inactive
89 | CCCCCCc1ccc(/C(C)=C\C(=O)O)cc1 | inactive
90 | Cc1ccc(S(=O)(=O)NC(C)c2cccs2)cc1 (centres undefined) | inactive
91 | Cn1c(=O)c2c(ncn2CCC(=O)NCc2ccc(F)cc2)n(C)c1=O | inactive
92 | C/C(=N\NC(=O)NC1CCCCC1)c1ccc(OC(F)F)cc1OC(F)F | inactive
93 | COC(=O)C1=C(C)N(Cc2ccc(F)cc2)C(=S)NC1c1cccc(Cl)c1 (centres undefined) | 39.8 µM (active)
94 | c1ccc2c(c1)C(=NC1CCCCC1)NC2=NC1CCCCC1 | 31.6 µM (active)
95 | Cc1ccc(C)c(NC(=S)NNC=O)c1 | inactive
96 | Oc1ccc(O)c([S+]2CCCC(C3CCCCC3)C2)c1 (centres undefined) | 17.8 µM (active)
97 | O=C(c1ccc(F)c(F)c1)N1CCC([C@@H]2CNC[C@H]2CO)CC1 | inactive
98 | Fc1ccc(Nc2nc(SCc3ccccc3Cl)nc3ccccc23)cc1 | inactive
99 | NC(=O)C1CCN(C(=O)c2ccc3c(=O)n(Cc4cccc(Br)c4)c(=S)[nH]c3c2)CC1 | 44.7 µM (active)
100 | Cc1cc(C)c2oc(C(=O)Nc3ccc(S(=O)(=O)N4CCCCCC4)cc3)cc(=O)c2c1 | inactive
101 | COC(=O)C1=C(C)N(Cc2ccccc2C(F)(F)F)C(=NCC2CC2)NC1c1cccc(Cl)c1 (centres undefined) | inactive
102 | Cc1ccc(S(=O)(=O)N2CCCC(C(=O)O)C2)cc1F (centres undefined) | inactive
103 | CCOc1ccc(NC(=O)c2ccc(Cl)cc2)c2cccnc12 | inactive
104 | Cc1nn(Cc2cccc(F)c2)c(C)c1NS(=O)(=O)c1c(C)nn(C)c1C | inactive
